Experiment [1] concerns the target Rho-associated protein kinase 1 (Homo sapiens) (UniProt Q13464). The following applies: at 1 µM.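 Also: reported values are mean percent inhibition of ROCK1.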
For experiment [2], the target named is Rho-associated protein kinase 2 (Homo sapiens) (UniProt O75116). The following applies: at 0.1 µM.
The target is the same in experiment [3]. The following applies: at 1 µM.
In experiment [4] the target is Ribosomal protein S6 kinase alpha-1 (Homo sapiens) (UniProt Q15418). The following applies: at 0.1 µM.
Sequence of Ribosomal protein S6 kinase alpha-1 (Homo sapiens) (Q15418 whole entry): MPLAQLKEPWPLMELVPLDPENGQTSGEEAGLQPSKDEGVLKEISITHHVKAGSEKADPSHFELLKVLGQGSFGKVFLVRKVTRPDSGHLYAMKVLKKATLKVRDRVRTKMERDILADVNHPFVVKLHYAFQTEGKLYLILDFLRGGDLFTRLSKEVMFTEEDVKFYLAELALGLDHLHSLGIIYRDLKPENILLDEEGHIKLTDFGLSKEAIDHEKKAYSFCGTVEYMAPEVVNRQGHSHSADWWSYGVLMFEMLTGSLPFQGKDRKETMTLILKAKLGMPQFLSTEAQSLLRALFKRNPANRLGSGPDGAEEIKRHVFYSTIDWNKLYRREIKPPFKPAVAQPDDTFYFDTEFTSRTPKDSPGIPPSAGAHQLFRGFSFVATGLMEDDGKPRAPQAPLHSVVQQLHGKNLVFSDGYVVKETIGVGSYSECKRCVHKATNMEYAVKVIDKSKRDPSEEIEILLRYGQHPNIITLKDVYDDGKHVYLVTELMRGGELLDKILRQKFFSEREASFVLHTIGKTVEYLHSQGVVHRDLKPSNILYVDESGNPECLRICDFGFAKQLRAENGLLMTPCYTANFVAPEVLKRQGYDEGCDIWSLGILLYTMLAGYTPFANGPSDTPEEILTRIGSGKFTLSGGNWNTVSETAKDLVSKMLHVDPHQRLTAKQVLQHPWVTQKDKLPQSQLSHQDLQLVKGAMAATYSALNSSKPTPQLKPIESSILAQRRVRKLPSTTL
Experiment [5] shares this target. The following applies: at 1 µM.
Experiment [6] deals with Ribosomal protein S6 kinase alpha-3 (Homo sapiens) (UniProt P51812). The following applies: at 0.1 µM.
Sequence of Ribosomal protein S6 kinase alpha-3 (Homo sapiens) (P51812 whole entry): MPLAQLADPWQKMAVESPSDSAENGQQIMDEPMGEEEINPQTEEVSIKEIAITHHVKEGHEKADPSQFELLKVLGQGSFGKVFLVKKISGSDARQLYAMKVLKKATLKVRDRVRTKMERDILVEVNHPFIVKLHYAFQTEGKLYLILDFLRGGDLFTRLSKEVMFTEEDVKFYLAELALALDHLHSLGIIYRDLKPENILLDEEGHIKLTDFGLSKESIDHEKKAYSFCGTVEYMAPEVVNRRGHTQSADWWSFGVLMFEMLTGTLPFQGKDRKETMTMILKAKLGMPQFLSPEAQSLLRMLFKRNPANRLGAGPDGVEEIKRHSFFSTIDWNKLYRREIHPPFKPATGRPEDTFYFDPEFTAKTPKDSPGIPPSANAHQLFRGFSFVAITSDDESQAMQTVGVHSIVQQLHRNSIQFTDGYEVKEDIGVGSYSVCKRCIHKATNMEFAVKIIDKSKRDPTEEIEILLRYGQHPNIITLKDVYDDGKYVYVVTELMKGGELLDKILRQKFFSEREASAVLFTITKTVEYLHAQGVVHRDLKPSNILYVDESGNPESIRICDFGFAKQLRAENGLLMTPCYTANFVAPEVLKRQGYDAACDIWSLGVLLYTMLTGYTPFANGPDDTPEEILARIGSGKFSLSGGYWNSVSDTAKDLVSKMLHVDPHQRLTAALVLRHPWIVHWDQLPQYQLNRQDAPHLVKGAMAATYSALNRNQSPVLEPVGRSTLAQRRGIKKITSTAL
For experiment [7] the target is unchanged. The following applies: at 1 µM.
The target in experiment [8] is Ribosomal protein S6 kinase alpha-2 (Homo sapiens) (UniProt Q15349). The following applies: at 0.1 µM.
Sequence of Ribosomal protein S6 kinase alpha-2 (Homo sapiens) (Q15349 whole entry): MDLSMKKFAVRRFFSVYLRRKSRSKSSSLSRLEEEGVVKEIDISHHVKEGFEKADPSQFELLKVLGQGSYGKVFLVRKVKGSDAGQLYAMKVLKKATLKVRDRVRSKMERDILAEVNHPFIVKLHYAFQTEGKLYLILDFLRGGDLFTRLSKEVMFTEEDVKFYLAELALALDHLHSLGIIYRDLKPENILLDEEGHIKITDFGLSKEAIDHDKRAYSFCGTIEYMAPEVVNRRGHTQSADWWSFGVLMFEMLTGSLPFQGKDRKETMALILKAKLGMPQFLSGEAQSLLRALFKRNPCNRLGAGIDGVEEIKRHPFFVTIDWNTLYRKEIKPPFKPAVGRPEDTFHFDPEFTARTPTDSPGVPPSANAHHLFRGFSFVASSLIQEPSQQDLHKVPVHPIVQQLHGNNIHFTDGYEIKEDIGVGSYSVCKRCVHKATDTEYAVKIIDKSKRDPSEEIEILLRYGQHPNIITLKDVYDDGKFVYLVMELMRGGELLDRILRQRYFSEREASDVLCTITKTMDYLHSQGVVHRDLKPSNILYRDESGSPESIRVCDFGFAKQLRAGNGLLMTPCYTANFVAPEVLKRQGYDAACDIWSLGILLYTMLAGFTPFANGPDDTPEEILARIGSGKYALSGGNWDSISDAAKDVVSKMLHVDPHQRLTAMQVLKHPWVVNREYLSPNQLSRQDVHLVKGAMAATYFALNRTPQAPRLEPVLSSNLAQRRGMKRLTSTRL
For experiment [9] the target is unchanged. The following applies: at 1 µM.
In experiment [10] the target is Ribosomal protein S6 kinase alpha-6 (Homo sapiens) (UniProt Q9UK32). The following applies: at 0.1 µM.
Sequence of Ribosomal protein S6 kinase alpha-6 (Homo sapiens) (Q9UK32 whole entry): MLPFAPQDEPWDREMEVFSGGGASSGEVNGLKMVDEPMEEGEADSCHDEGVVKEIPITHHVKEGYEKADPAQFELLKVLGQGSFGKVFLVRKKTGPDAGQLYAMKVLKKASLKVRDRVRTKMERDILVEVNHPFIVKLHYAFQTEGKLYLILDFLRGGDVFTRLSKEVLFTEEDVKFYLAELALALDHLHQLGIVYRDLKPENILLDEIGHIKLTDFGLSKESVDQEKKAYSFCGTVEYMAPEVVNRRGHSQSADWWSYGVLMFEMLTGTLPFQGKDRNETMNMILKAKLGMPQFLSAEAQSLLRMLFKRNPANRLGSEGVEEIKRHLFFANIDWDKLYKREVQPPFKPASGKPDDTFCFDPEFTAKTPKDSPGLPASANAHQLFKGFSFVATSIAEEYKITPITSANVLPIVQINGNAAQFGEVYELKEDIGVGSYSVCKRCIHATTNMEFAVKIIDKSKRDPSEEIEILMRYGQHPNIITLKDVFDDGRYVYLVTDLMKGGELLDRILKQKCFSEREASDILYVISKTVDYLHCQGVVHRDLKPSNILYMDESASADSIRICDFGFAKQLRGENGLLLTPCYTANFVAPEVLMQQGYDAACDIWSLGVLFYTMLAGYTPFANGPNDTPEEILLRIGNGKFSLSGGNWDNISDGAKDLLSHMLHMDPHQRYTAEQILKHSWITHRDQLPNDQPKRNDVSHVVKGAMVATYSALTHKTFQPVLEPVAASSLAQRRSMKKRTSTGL
The target is the same in experiment [11]. The following applies: at 1 µM.
Experiment [12] deals with T1, Serine/threonine-protein kinase Sgk1 (Homo sapiens) (UniProt O00141).
T1 sequence (whole entry): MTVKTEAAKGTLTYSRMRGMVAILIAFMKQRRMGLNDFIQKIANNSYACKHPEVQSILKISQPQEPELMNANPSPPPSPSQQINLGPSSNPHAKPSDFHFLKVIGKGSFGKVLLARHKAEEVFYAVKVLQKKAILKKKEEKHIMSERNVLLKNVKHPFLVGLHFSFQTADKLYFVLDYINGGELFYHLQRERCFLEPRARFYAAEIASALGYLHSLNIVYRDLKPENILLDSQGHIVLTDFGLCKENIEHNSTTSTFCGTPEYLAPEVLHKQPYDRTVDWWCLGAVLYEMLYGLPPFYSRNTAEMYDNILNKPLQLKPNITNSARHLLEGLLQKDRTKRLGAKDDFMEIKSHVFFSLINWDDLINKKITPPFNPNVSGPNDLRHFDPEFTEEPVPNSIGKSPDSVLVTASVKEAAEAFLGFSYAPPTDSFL
The following applies: at 0.1 µM.

In experiment [13] the target is T1, Serine/threonine-protein kinase Sgk1 (Homo sapiens). The following applies: at 1 µM.
In experiment [14] the target is T2, Serine/threonine-protein kinase Sgk2 (Homo sapiens) (UniProt Q9HBY8).
T2 sequence (whole entry): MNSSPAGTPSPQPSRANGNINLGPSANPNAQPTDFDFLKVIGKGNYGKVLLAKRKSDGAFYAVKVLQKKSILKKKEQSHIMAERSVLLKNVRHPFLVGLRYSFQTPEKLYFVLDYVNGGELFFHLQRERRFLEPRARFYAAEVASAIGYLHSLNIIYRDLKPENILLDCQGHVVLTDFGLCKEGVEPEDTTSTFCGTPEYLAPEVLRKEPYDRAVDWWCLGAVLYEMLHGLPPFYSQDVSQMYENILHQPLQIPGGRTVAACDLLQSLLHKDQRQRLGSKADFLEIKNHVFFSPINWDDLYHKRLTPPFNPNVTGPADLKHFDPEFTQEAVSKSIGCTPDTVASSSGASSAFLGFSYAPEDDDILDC
The following applies: at 0.1 µM.

For experiment [15], the target named is T2, Serine/threonine-protein kinase Sgk2 (Homo sapiens). The following applies: at 1 µM.
The target of experiment [16] is T3, Serine/threonine-protein kinase Sgk3 (Homo sapiens) (UniProt Q96BR1).
T3 sequence (whole entry): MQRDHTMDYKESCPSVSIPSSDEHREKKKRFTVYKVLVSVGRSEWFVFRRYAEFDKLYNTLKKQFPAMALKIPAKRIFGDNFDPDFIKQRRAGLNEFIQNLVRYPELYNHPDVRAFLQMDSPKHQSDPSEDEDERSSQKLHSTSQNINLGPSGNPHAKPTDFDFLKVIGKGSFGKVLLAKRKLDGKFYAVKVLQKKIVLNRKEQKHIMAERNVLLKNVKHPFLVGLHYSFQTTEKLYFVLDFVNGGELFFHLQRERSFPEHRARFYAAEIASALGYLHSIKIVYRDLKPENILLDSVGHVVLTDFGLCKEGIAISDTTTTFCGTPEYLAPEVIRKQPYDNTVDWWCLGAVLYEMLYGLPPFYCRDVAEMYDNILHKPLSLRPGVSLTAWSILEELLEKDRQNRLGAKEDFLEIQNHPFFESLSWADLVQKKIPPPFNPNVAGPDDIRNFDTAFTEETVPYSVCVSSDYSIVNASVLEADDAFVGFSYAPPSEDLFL
The following applies: at 0.1 µM.

The target in experiment [17] is T3, Serine/threonine-protein kinase Sgk3 (Homo sapiens). The following applies: at 1 µM.
In experiment [18] the target is 5'-AMP-activated protein kinase catalytic subunit alpha-1 (Homo sapiens) (UniProt Q13131). The following applies: at 0.1 µM.
Sequence of 5'-AMP-activated protein kinase catalytic subunit alpha-1 (Homo sapiens) (Q13131 whole entry, looked up): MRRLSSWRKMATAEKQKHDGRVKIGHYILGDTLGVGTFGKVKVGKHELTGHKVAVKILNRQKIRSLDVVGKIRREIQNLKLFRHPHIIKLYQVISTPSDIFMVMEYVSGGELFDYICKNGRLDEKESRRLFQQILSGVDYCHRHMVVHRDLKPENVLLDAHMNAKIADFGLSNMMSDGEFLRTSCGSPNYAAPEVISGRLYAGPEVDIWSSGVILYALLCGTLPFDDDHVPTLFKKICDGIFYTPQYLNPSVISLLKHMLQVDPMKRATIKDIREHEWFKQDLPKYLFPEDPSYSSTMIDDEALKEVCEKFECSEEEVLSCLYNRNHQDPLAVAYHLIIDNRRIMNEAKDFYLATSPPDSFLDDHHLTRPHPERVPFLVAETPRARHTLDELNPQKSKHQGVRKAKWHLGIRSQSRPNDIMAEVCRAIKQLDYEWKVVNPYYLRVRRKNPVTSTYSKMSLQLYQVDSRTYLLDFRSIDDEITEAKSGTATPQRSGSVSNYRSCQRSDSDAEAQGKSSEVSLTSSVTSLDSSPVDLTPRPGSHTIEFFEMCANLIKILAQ
For experiment [19] the target is unchanged. The following applies: at 1 µM.
In experiment [20] the target is 5'-AMP-activated protein kinase catalytic subunit alpha-2 (Homo sapiens) (UniProt P54646). The following applies: at 0.1 µM.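 Also: mean inhibition measured on the AMPK complex of alpha2, beta1 and gamma1 subunits.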

Results on 7 compounds are retold here after ChEMBL document CHEMBL1961873, “Compounds: GSK PKIS; Assays: Nanosyn kinase panel” (2012).

For orientation: inhibition means the change of the read-out against control, counted positive when it falls.

Sequence of Rho-associated protein kinase 2 (Homo sapiens) (O75116 whole entry, looked up): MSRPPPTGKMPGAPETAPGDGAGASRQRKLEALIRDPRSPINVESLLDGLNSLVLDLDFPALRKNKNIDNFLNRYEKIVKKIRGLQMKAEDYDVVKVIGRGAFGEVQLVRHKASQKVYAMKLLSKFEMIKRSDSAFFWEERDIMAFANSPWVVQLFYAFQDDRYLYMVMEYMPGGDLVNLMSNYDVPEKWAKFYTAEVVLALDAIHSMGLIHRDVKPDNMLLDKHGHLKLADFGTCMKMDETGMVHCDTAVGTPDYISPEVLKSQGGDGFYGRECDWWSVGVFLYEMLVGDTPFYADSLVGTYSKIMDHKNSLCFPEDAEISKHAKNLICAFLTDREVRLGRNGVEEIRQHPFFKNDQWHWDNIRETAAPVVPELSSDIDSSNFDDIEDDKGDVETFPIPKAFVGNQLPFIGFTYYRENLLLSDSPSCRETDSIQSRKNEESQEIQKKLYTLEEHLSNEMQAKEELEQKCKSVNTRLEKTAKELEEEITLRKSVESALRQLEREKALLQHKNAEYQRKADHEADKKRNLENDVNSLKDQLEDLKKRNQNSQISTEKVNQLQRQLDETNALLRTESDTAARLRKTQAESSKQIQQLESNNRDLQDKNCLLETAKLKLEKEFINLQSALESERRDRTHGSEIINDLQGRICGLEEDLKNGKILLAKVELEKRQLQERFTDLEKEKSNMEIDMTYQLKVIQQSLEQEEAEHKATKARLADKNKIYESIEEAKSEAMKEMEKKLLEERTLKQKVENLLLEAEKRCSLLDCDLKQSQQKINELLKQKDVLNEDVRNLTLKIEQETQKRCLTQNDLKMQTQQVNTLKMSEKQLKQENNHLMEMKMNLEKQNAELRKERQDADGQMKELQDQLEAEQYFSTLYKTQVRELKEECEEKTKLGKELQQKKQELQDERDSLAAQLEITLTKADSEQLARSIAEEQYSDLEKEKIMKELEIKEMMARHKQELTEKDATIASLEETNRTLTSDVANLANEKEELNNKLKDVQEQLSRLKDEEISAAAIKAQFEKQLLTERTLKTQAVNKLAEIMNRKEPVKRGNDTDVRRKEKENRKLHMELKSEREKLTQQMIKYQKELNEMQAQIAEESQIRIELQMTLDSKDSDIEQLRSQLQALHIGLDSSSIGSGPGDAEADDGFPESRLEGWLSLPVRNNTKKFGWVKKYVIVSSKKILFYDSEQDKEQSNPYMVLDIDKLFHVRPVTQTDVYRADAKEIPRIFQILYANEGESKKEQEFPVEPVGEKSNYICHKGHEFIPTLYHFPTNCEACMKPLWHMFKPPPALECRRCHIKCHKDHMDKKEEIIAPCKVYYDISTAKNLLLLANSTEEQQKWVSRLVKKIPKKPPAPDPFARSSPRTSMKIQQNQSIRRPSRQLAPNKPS

For `COC(=O)c1ccc2c(c1)C(=Cc1cc(Br)c(O)c(Br)c1)C(=O)N2`, the inhibition in experiment [1] worked out at 1.74%; in experiment [2] it was 1.52%; in experiment [3], 3.89%; in experiment [4] it was 1.5%; in experiment [5] it was 6.51%; in [6] it was 1.97%. For the same compound, the inhibition is 4.23% in [7]; 3.99% in experiment [8]; 6.79% in experiment [9]; 2.52% in experiment [10]; 7.3% in [11]; 1.67% in [12]. Besides, the inhibition amounted to 5.36% in [13]; 5.27% in experiment [14]; 12.1% in experiment [15]; 3.08% in [16]; 3.5% in experiment [17]; 2.71% in [18]. Moreover, the inhibition in [19] stood at 6.28%; in [20], 8.21%.
`C[C@@H](Oc1cc(-n2cnc3ccc(OC[C@@H](O)CO)cc32)sc1C(N)=O)c1ccccc1Cl`: the inhibition in experiment [1] is 1.42%; in [2], -0.36%; in experiment [3], 0.84%; in [4], 0.36%; in experiment [5], 3.32%; in experiment [6], 1.35%. For the same compound, the inhibition was 5.89% in experiment [7]; -0.54% in experiment [8]; 3.27% in experiment [9]; -0.4% in experiment [10]; 12.7% in experiment [11]; 1.2% in experiment [12]. In addition, the inhibition in [13] is 0.68%; in [14], 1.68%; in experiment [15] it was 2.9%; in experiment [16], -1.63%; in experiment [17], 0.55%; in experiment [18], 0.18%. Moreover, the inhibition was 5.73% in [19] and 0.26% in experiment [20].
Turning to `COc1cccc(-n2ncc3c(N/N=C/c4ccc(S(C)(=O)=O)cc4)ncnc32)c1`, the inhibition in [1] came to 1.16%; in experiment [2] it was 1.71%; in experiment [3], 1.85%; in [4] it was 1.45%; in experiment [5], 0.53%; in [6], 1.53%. The inhibition in experiment [7] stood at 0.98%; in experiment [8], 1.87%; in experiment [9], 4.48%; in experiment [10], 0.99%; in experiment [11] it was 3.2%; in experiment [12], 3.81%. Besides, the inhibition in [13] is 10.1%; in experiment [14], 6.74%; in experiment [15] it was 4.33%; in experiment [16], -0.55%; in [17], 2.6%; in experiment [18], 1.41%. Further, the inhibition in [19] came to 2%; in [20], 3.56%.
On to `COc1cc2ncnc(Nc3ccc(C)c(O)c3)c2cc1OC`, for which the inhibition came out at 0.99% in experiment [1]; 3.05% in experiment [2]; 3.9% in [3]; 1.8% in [4]; 6.05% in [5]; 1.52% in experiment [6]. Moreover, the inhibition was determined as 3.02% in experiment [7]; 3.28% in [8]; 3.51% in experiment [9]; 2.48% in experiment [10]; 3.03% in experiment [11]; 2.84% in experiment [12]. The inhibition in [13] stood at 5.46%; in [14] it was 3.56%; in experiment [15], 2.34%; in experiment [16] it was 2.82%; in [17] it was 4.55%; in experiment [18], 4.38%. Besides, the inhibition in experiment [19] came out at 5.7%; in experiment [20], 3.32%.
On to `COc1cc(Nc2nccc(-c3cnn4ncccc34)n2)cc(OC)c1`, for which the inhibition came out at 8.16% in experiment [1]; 2.33% in experiment [2]; 15% in [3]; 1.35% in [4]; 3.27% in [5]; 1.72% in experiment [6]. Also, the inhibition worked out at 4.75% in experiment [7]; 1.42% in [8]; 5.35% in [9]; 0.97% in experiment [10]; 6.06% in experiment [11]; 2.68% in experiment [12]. The inhibition in [13] is 4.34%; in experiment [14] it was 1.68%; in [15], -0.04%; in experiment [16] it was 1.95%; in experiment [17], 2.1%; in experiment [18], 3.39%. Also, the inhibition in experiment [19] was determined as 16.7%; in experiment [20] it was 0.99%.
On to `[O-][S+]1CCN(Cc2ccc(-c3ccc4ncnc(Nc5ccc(OCc6ccccc6)c(Cl)c5)c4c3)o2)CC1`, for which the inhibition was 1.73% in experiment [1]; 0.05% in experiment [2]; 0.91% in experiment [3]; -1.27% in experiment [4]; 0.75% in experiment [5]; -1.03% in experiment [6]. Besides, the inhibition in experiment [7] is 0.82%; in [8], -1.2%; in [9], 0.54%; in experiment [10] it was -1.76%; in [11] it was -0.67%; in [12] it was 2.48%. The inhibition in experiment [13] was 1.69%; in [14] it was -2.36%; in experiment [15] it was 1.12%; in [16], 0.45%; in [17], 1.38%; in experiment [18], 0.09%. Moreover, the values for the inhibition in experiment [19] and in experiment [20] were 1.19% and 2.56%, respectively.
Turning to `CCS(=O)(=O)c1ccc(OC)c(Nc2ncc(-c3cccc(OC)c3)o2)c1`, the inhibition in [1] was 2.35%; in [2], 0.89%; in [3] it was 1.18%; in experiment [4] it was 0.6%; in experiment [5] it was 4.04%; in experiment [6] it was -0.45%. The inhibition in [7] was 0.81%; in [8], 1.33%; in [9], 4.86%; in experiment [10], -0.11%; in [11], 3.54%; in experiment [12], 1.35%. Besides, the inhibition was 2.05% in experiment [13]; 3.12% in experiment [14]; 5.99% in experiment [15]; 3.65% in experiment [16]; -0.11% in experiment [17]; 1.32% in experiment [18]. The inhibition in experiment [19] was 1.33%; in [20], -0.63%.
